Test results from PubChem BioAssay (NCI).
Several values for one entry are separate records, joined by “and”; a condition that tells them apart may be missing. Equal entries are not always repeated. The panel holds about 83,000 compounds, 20% with a hit somewhere; the sample as a whole holds those more often.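 In brief: 96-well plates, 48 h treatment, single concentration, percent growth endpoint.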 Activity calls are given as the source filed them. Rule for the calls: active = growth percent below 10; inactive = the rest.

What follows are compounds tested on MDA-MB-468 breast (assay: NCI-60 one-dose screen, 48 h (100 = growth as untreated, 0 = no growth, -100 = all killed)). Conditions: 10 µM unless noted.
C=CCn1c(-c2ccc(-c3nc4ccc(C)cc4[nH]3)cc2)n[nH]c1=S was tested, and the growth was 95.6% (inactive). In the case of O=[N+]([O-])c1ccc(N/N=C/c2cccc3ccccc23)nc1, the growth is reported as 77.2% (inactive). COc1cc(-n2nc(C(=O)Nc3ccc(C(=O)O)cc3)nc2-c2ccccc2)cc(OC)c1OC was tested, and the growth was 0.458% (active). CC(CN(C)C)CN1c2ccccc2CCc2ccccc21 (stereo not given) was tested, and the growth was 41.7% (inactive). CC(=O)N1N=C(c2ccc(F)cc2)CC1c1sc(N(C)Cc2ccccc2)nc1Cl (stereo not given) was tested, and the growth was 98.1% (inactive). For O=C(CN1C(=O)CSC1=O)Nc1ccc(C(=O)/C=C/c2cc3ccccc3nc2Cl)cc1, the growth was 48.7% (inactive). CCCCOc1ccc(C(C)(C)c2ccc(OCCCC)cc2)cc1 was tested, and the growth was 132% (inactive). Nc1c2c(nc3ccc(Cl)cc13)CC(c1ccc(O)cc1)CC2=O (stereo not given) was tested, and the growth was 18% (inactive). CCCC(CCC)NCC(O)c1cc(-c2ccc(C(F)(F)F)cc2)nc(C(F)(F)F)c1 (stereo not given) was tested, and the growth was -91.6% (active). For CC(C)=NNc1ncnc2c1ncn2C1OC(CO)C(O)C1O (stereo not given), the growth was 12.5% (inactive). In the case of CCc1cccc2c3c(sc12)C(c1ccc(OC)cc1)C(C#N)=C(/N=C/c1ccc(Cl)cc1)O3 (stereo not given), the growth is reported as -6.83% (active). For Cc1cccc(Cl)c1NC(=O)c1cnc(Nc2cc(N3CCOCC3)cc(S(C)(=O)=O)c2)s1, the growth was 26.7% (inactive). For O=C(O)CNC(=O)CN1C(=O)c2ccccc2C1=O, the growth was 106% (inactive). CC(c1ccccc1)N1C(=O)CSC1=S (stereo not given) was tested, and the growth was -5.47% (active). With CCOC(=O)Cn1c(C)c(/C=N/NC(=O)c2cc3c(ccc4ccccc43)o2)c2ccccc21 the growth was 16.1% (inactive). COc1cc(/C=N/NC(=O)c2cnn3c2NC(c2ccccc2)C3)ccc1Oc1ccccc1 (stereo not given) was tested, and the growth was 6.71% (active). For O=C(NCCc1ccccn1)OCc1nc2nc(Cl)nc(N3CCOCC3)c2[nH]1, the growth was 24.9% (inactive). CC(=O)Nc1nc(C)c(C(=O)N/N=C/c2cccn2C)s1 was tested, and the growth was 111% (inactive). For CS(=O)(=O)Cc1cnc(C2OCCO2)s1, the growth was 97.7% (inactive). For CC(=O)CC(c1ccc([N+](=O)[O-])cc1)c1c(O)c2ccccc2oc1=O (stereo not given), the growth was 104% (inactive). For CC1CCCC(CC(N)=O)CC1 (stereo not given), the growth was 97.9% (inactive). Cc1ccc(NC(=O)c2ccccc2Cl)cc1 was tested, and the growth was 114% (inactive). In the case of O=C(NCCN1CCCCC1)n1cc(-c2ccncc2)c(-c2ccc(Cl)c(O)c2)n1, the growth is reported as 83.8% (inactive). In the case of O=C(Nc1cccc(-n2ccc3c(NC(=O)c4ccccc4)nccc32)c1)c1cc(N2CCOCC2)cc(C(F)(F)F)c1, the growth is reported as -32.3% (active). NS(=O)(=O)c1ccc(NC2=C(Cl)C(=O)c3ccccc3C2=O)cc1 was tested, and the growth was -67% (active). In the case of Cn1c2ccccc2c2c3c(c4c5cccnc5[nH]c4c21)C(=O)N(O)C3=O, the growth is reported as 0.0154% (active). With O=C1C=C(Nc2ccccc2)c2ccccc2C1=O the growth was 78% (inactive) and 76.9% (inactive). Cc1nc2ccccc2c(/C=C/c2ccccc2)c1C(=O)/C=C/c1ccc(Cl)cc1 was tested, and the growth was 19.4% (inactive). CCOC(=O)c1nc2c3ccccc3ccn2c1C(=O)OC was tested, and the growth was 92.1% (inactive). In the case of COc1ccc2c(c1)C(C)Cc1c(N(C)C)ncnc1N2C (stereo not given), the growth is reported as 29.9% (inactive). With CC(=O)[C@@H]1CC[C@]2(C(=O)O)CC[C@]3(C)[C@H](CC[C@@H]4[C@@]5(C)Cc6c([nH]c7ccccc67)C(C)(C)[C@@H]5CC[C@]43C)[C@@H]12 the growth was 82% (inactive). With NC(N)=Nc1ccc(Oc2cccc(Nc3ccc(Cl)cc3)c2)cn1 the growth was -27.9% (active). CCCOc1ccc2c(c1)CC[C@@H]1[C@@H]2CC[C@@]2(C)[C@H]1CC[C@]2(C)O was tested, and the growth was 59.8% (inactive). With CCOc1ccc2nc(NC(=O)Nc3ccccc3C)sc2c1 the growth was 20.4% (inactive). CCCCCCNC(=O)Oc1ccc(/C(=C(/C)c2ccccc2)c2ccc(OCCN(C)C)cc2)cc1 was tested, and the growth was 71.5% (inactive). In the case of CCN(CC)CCN1C(=O)c2c(c(C)c3c(oc4cc(O)ccc43)c2C)C1=O, the growth is reported as 96.3% (inactive). With COc1cc(C(=O)C[n+]2ccccc2)ccc1OC(C)=O the growth was 101% (inactive). In the case of FC(F)(F)c1ccc2c(Nc3cccc(C4CC(c5ccccc5)=NN4c4ccc(Cl)cc4)c3)ccnc2c1 (stereo not given), the growth is reported as 47.4% (inactive). With O=C(CSc1nnc(-c2ccc3nc(-c4ccc(Cl)cc4)[nH]c3c2)o1)Nc1ccc(C(=O)/C=C/c2ccc(Cl)cc2)cc1 the growth was 100% (inactive). With O=C1Nc2ccccc2/C1=N\c1nnc(-c2ccccc2)o1 the growth was 69.6% (inactive).
